TRb-SRC2 inh – TRbeta-SRC2 interaction inhibition; P10828; TRbeta-SRC2 peptide binding, fluorescence polarization; receptor liganded with 1 µM T3; Potency, µM (series often up to 106 µM), hits mostly inhibitors; 0.065% of 280,000 active; AID 1469; further: nearly all actives have a fitted effect of over 50% in size
Target sequence (P10828 whole entry, looked up): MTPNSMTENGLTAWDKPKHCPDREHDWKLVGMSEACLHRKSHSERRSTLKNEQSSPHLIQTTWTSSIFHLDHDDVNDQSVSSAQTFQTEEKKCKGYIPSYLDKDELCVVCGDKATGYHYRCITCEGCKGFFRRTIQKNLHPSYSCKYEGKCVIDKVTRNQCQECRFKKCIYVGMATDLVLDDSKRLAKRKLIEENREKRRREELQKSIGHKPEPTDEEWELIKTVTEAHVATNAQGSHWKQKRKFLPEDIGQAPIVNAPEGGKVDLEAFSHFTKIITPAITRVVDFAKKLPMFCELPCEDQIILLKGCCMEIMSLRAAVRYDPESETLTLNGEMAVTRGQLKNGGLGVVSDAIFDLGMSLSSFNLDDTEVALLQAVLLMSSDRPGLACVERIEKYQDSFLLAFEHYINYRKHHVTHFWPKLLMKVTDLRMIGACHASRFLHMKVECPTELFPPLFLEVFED
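Human TRb LBD (0.6 uM) plus Texas Red-labeled SRC2 peptide (20 nM), 1uM T3, 5% DMSO, 5 hr at ambient temperature. Decreased polarization (555/632 nm) flags inhibition; data normalized to free and bound peptide controls.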
Tau FP inhib – blocks human tau fibril formation measured by polarization; P10636; K18 P301L tau heparin fibrillization, Alexa594 FP, 6 h; Potency, µM (titrated, usually from 57.7 µM), hits mostly inhibitors; 0.39% of 280,000 active; AID 1468; further: nearly all actives have a fitted effect of over 55% in size
Target sequence (P10636 561-689 P618L limits assumed): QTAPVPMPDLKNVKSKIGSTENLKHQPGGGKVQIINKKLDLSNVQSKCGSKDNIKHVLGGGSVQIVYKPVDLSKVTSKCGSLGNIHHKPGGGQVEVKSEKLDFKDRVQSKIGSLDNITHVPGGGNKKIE
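Human K18 P301L fragment (15 uM unlabeled plus 0.24 uM Alexa 594-labeled) in 100 mM sodium acetate pH 7 with compound, aggregation induced by 20 uM heparin for 6 hr at 37 C. ThT (30 uM) added for 1 hr, then Alexa 594 FP read.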
Tau fibril ThT – inhibitors of human tau fibril formation, thioflavin T binding. 2.1% of 270,000 active. AID 1460. P10636. recombinant tau K18 P301L, heparin-induced fibrillization, ThT fluorescence. Potency, µM (titrated, usually from 57.4 µM), usual class: inhibitors; further: nearly all actives have a fitted effect of over 55% in size
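ThT emission at 510 nm, taken 1 hr after adding 30 uM dye, quantifies aggregates formed when 20 uM heparin acts on human tau K18 P301L for 6 hr at 37 C.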
Tau fluor cs – counter-screen for tau fibril formation inhibitors; AID 1463; 0.93% of 280,000 active; Potency, µM (highest dose often 57.7 µM); tau K18 P301L Alexa594 fluorescence, heparin fibrillization; further: nearly all actives have a fitted effect of over 55% in size
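Human tau K18 P301L (15 uM unlabeled, 0.24 uM Alexa 594-labeled) in 100 mM sodium acetate pH 7 with 20 uM heparin, 6 hr at 37 C. ThT 30 uM added, 1 hr ambient; Alexa 594 FP and total fluorescence read at 555/632 nm.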
TR SRC2 fluor cs – Texas Red fluorescence interference in TRb-SRC2 counter-screen; TRb/SRC2 Texas Red total fluorescence interference; Potency, µM (titrated, usually from 106 µM); 0.29% of 280,000 active; active means well fitted curve in either direction with a large enough effect; inconclusive means small, poorly fitted or top-dose-only effect
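Human TRb ligand-binding domain at 0.6 uM with 20 nM Texas Red SRC2 peptide in Tris buffer containing 1 uM T3 and 5% DMSO, incubated with compound 5 h at ambient temperature. Total fluorescence (555/632 nm) calculated as parallel + 2 × perpendicular.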
Of the large screens only hits and unclear results are named; the others gave an inactive call; [ ] = dose if it differs, or a comment. Rows were chosen to be rich in hits. Some 3.1% of all compounds tested hit in one or more screens of this group. Unless noted, the call rests on the fitted dose curve; in most records, active means well fitted curve in the direction sought with a large enough effect; inconclusive means small, poorly fitted or top-dose-only effect, or another doubt; inactive means no such curve, though single readings can be large; an effect the other way counts as inactive or inconclusive.

Fc1cccc(Cl)c1CNc1ccc(N2CCCC2)cc1	Tau FP inhib 11µM, Tau fibril ThT 5.6µM, Tau fluor cs inconclusive
O=C(CCS(=O)(=O)c1ccc(Br)s1)Nc1cc(C(F)(F)F)cc(C(F)(F)F)c1	Tau FP inhib 20µM, Tau fluor cs inconclusive, TR SRC2 fluor cs inconclusive
CCOC(=O)COc1ccccc1C1C(C(=O)OC)=C(C)NC2=C1C(=O)c1ccccc12 (stereo unspecified)	Tau fibril ThT 14µM, Tau fluor cs 14µM[quencher]
Nc1ncnc2c1ncn2[C@@H]1O[C@H](COP(=O)(O)OP(=O)(O)O)[C@@H](O)[C@H]1O	none
O=C(Cl)c1cccc([N+](=O)[O-])c1	none (no result: Tau FP inhib, Tau fibril ThT, Tau fluor cs)
Cc1ccsc1C1NC(=O)c2c(sc3c2CCCC3)N1 (stereo unspecified)	Tau FP inhib inconclusive, Tau fibril ThT 3.2µM
O=C(Nc1c(C(=O)N2CCN(c3ccccc3F)CC2)oc2ccccc12)c1ccc(Br)o1	none
CN(C)C(=O)c1ccc2c(c1[N+](=O)[O-])C(=O)c1ccccc1C2=O	none
COC(=O)[C@@H]1[C@@H](C)N(CCc2cc(OC)c(OC)c(OC)c2)C(=O)N[C@H]1c1ccccc1	none
CC(C)C(=O)SCCCCCCC(=O)Nc1nc(-c2ccccc2)cs1	none (no result: Tau FP inhib, Tau fibril ThT, Tau fluor cs)
O=C(N/N=C/c1ccc([N+](=O)[O-])o1)c1sc2ccccc2c1Cl	Tau fibril ThT 3.5µM, Tau fluor cs inconclusive
CCOC(=O)N1CCc2c(sc3c2c(=O)n(-c2ccc(Cl)cc2)c(=O)n3Cc2cccc(OC)c2)C1	none
CC(C)(C)c1cc(-c2nc(N)nc(N)n2)cc(C(C)(C)C)c1	Tau FP inhib 28.2µM, Tau fibril ThT inconclusive
C=CCN1c2ccccc2[C@]23C[C@@H](C(=O)OC)N(C(=O)NCCC)C2=NC(C(=O)OC)=C(C(=O)OC)[C@H]13	none
CC(=O)OC1CCC(C(C)(C)C)CC1 (stereo unspecified)	none (no result: Tau FP inhib, Tau fibril ThT, Tau fluor cs)
COc1cc(O)cc(O)c1C(=O)/C=C/c1ccccc1	Tau fibril ThT inconclusive
NC(=O)c1cc(N)ccc1N1CCCCC1	none
Cc1ccc(C2NC(=O)c3c(sc4c3CCN(C)C4)N2)s1 (stereo unspecified)	Tau FP inhib inconclusive, Tau fibril ThT 14.1µM
COC(=O)C1=C(C(=O)OC)[C@@H]2N(Cc3ccccc3)c3ccccc3[C@@]23C[C@@H](C(=O)OC)N(S(=O)(=O)c2ccc(C)cc2)C3=N1	none
O=[N+]([O-])c1cccc(N=Cc2sc3ccccc3c2O)c1	Tau fibril ThT inconclusive
O=C(/C=C\c1ccco1)NC(=S)Nc1ccccc1O	Tau fibril ThT 20µM, Tau fluor cs inconclusive
COc1ccc2c(c1OC)C(Cc1ccccc1)N1CCc3cc4c(cc3C1=C2)OCO4 (stereo unspecified)	Tau fibril ThT 15.8µM, Tau fluor cs inconclusive
Nc1ccc(C(=O)N/N=C\C=C\c2ccc([N+](=O)[O-])cc2)cc1	Tau fibril ThT 2.8µM
O=C(/C=C/c1ccco1)NC(=S)Nc1ccccc1O	Tau fibril ThT 22µM, Tau fluor cs inconclusive
NC(=O)c1ccc(N2CCN(c3ncc(C(F)(F)F)cc3Cl)CC2)cc1	Tau fibril ThT inconclusive
CCCCN(C)CCNC(=O)c1cc2c(=O)n(C)c3ccccc3c2n1C	none
CCc1nnc(NC(=O)c2sc3nc4cc(C)ccc4cc3c2N)s1	Tau fibril ThT 2µM, Tau fluor cs inconclusive
COc1ccc(-c2c(-c3ccc(OCC(=O)NN)cc3O)n[nH]c2C(F)(F)F)cc1	Tau FP inhib inconclusive, Tau fibril ThT inconclusive, Tau fluor cs 22µM[quencher]
COc1cc(-n2nc(C)c3c2OC(N)=C(C#N)C3c2ccccc2)c(Cl)c(Br)c1O (stereo unspecified)	Tau fibril ThT 3.5µM, Tau fluor cs inconclusive
OCC1(Cc2ccc(Cl)cc2)CCN(Cc2ccc(Oc3ncccn3)cc2)CC1	none
CCCCn1cc2c(c1-c1ccccc1Br)c(=O)n(C)c(=O)n2C	none
O=C(/C=C/c1cccnc1)c1cc(F)ccc1O	none
CC(=O)N1CCCc2cc(S(=O)(=O)N3CCC(C(=O)NCc4ccc(N(C)C)cc4)CC3)ccc21	none
O=C1C(=C2CCCCC2)SC(=S)N1Cc1ccco1	Tau FP inhib inconclusive, Tau fibril ThT 25µM
COC(=O)c1cc2oc3ccccc3c2n1Cc1nc(-c2ccccc2Cl)oc1C	Tau FP inhib inconclusive, TR SRC2 fluor cs inconclusive
O=C(/C=C/c1ccc(O)cc1)c1ccc(O)cc1O	Tau fibril ThT 10µM, Tau fluor cs inconclusive
NC(=O)CC(NC(=O)c1ccccc1)c1ccc(NCCOc2ccccc2)c([N+](=O)[O-])c1 (stereo unspecified)	Tau fibril ThT 12.6µM
Cc1ccc(N=Nc2c(C)[nH]n(C(N)=S)c2=O)cc1C	Tau fibril ThT 4.47µM
O=c1c(N2CCc3ccccc3C2)csc2ccc(F)cc12	Tau fibril ThT inconclusive
COc1cc(/C=C/C(=O)c2ccc(O)cc2O)ccc1O	none (no result: Tau FP inhib, Tau fibril ThT, Tau fluor cs)
C=CC[C@@H]1C=C[C@H](Oc2ccc(C)cc2)[C@H](COC(=O)NCc2cccc3ccccc23)O1	none
COc1ccc(CCNC(=O)c2cnn(-c3ccc(F)cc3)c2C2CCN(C(=O)OC(C)(C)C)CC2)cc1OC	none
Cc1ccccc1NS(=O)(=O)c1cc(C(=O)Nc2cccc([N+](=O)[O-])c2)ccc1C	Tau fibril ThT inconclusive, Tau fluor cs 14µM[quencher]
CCOc1ccc(CNC(=O)c2cnc3sc(N4CCOCC4)nn3c2=O)cc1	none
CC(=O)c1ccc(NC(=S)Nc2ccc3cn[nH]c3c2)cc1	Tau FP inhib inconclusive, Tau fibril ThT 15.8µM, Tau fluor cs inconclusive
Cc1ccc(C)c(NC(=O)C(Cc2ccccc2)n2cccc2)c1 (stereo unspecified)	none
COc1ccc(CCNC(=O)CCCCCn2c(=O)[nH]c3cc(OC)c(OC)cc3c2=O)cc1OC	none
Cc1cccc(Cn2cc(C(=O)Nc3ccc(F)c(C(F)(F)F)c3)ccc2=O)c1	Tau FP inhib 25µM, Tau fluor cs inconclusive
O=C(Cc1ccc(Cl)cc1)Nc1cc(S(=O)(=O)N2CCOCC2)ccc1N1CCCC1	none
O=C(NNC(=O)c1cccs1)c1ccc(Cl)c(Cl)c1	Tau FP inhib inconclusive
COc1cc(OC)c2cc(C(=O)N/N=C/c3cccc(OC)c3O)[nH]c2c1	Tau FP inhib inconclusive, Tau fibril ThT 5µM, Tau fluor cs inconclusive
Oc1ccccc1NCC(O)Cn1ccc2ccccc21 (stereo unspecified)	Tau fibril ThT 14µM, Tau fluor cs 20µM[quencher]
CN(C)c1ccc2c(O)cc(=O)n(C)c2c1	TRb-SRC2 inh inconclusive, Tau FP inhib 22µM, Tau fibril ThT 25µM
CC1(C)CC(=O)c2cc(C(=O)Nc3ccc(Cl)cc3)c(=O)[nH]c2C1	none

Screening results as filed in PubChem BioAssay.
